# MEKK2mut PB1 HTS = signal of MEK5 binding to mutant human MEKK2 PB1 domain; bead flow cytometry, Alexa488-MEK5 binding to MEKK2 mutant; percent response, % at 10 µM; hit rate 0.35% among 290,000; in the data active = percent response above about 24%, passing the limit was not always enough
# MEKK2wt PB1 HTS = raises or lowers MEK5 binding to wildtype human MEKK2 PB1 domain; Q9Y2U5; bead flow cytometry, Alexa488-MEK5 binding to MEKK2 WT; actives lie on both sides; binding response (% of control), % at 10 µM; hit rate 1.1% among 290,000; in the data active = binding response below about 67% or above about 130%
# GRK2 inh = blocks RNA aptamer binding to human GRK2 | hit rate 0.59% among 330,000 | inhibition of aptamer binding, % at 10 µM | bead flow cytometry, FAM-aptamer displacement from GRK2 | P25098;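 active = inhibition of aptamer binding above 40%, roughly 3 SD of noise, on plates passing a quality check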;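 note: median bead fluorescence of bound FAM aptamer so fluorescent compounds give negative values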
# Target sequence (P25098 whole entry, looked up): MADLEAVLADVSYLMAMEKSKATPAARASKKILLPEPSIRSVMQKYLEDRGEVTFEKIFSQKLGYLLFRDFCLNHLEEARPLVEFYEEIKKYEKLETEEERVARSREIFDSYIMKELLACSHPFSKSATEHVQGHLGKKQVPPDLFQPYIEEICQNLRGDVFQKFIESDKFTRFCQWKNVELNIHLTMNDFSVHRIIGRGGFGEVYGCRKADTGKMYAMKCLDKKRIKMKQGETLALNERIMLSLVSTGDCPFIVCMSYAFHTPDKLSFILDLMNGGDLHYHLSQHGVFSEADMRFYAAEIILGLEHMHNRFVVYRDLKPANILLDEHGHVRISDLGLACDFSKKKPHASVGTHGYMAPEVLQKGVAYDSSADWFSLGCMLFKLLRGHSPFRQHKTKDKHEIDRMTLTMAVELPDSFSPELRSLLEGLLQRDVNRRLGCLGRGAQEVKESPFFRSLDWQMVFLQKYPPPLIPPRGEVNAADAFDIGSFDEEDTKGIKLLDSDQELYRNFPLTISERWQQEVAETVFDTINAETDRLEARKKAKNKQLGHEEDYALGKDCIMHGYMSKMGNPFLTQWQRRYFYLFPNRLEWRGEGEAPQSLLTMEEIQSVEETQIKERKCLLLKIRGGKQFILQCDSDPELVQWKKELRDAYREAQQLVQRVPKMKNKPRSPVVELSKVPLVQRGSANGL
# MEKK3 PB1 HTS = MEKK3-MEK5 PB1 interaction, increase or decrease | hit rate 1.4% among 290,000 | AID 1529 | bead-based flow cytometry, Alexa488-MEK5 binding to MEKK3; actives lie on both sides; 0 = blocked by unlabeled MEK5, 100 = vehicle | binding response (% of control), % at 10 µM;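 active = binding response more than 3 SD above or below the average of its plate-row segment, actives on both sides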;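 note: Alexa488 bead fluorescence after subtracting the streptavidin-only scavenger bead signal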
# MEKK2wt confirm = raises or lowers MEK5 binding to wildtype human MEKK2, retest | shares compounds with MEKK3 PB1 HTS | bead flow cytometry, Alexa488-MEK5 binding to MEKK2 WT; actives lie on both sides | binding response (% of control), % at 10 µM | hit rate 2.4% among 5,900; in the data active = binding response below about 16% or above about 210%; inactive = in between
# MEKK2mut confirm = signal of MEK5 binding to mutant human MEKK2, retest; AID 1893; percent response, % at 10 µM; bead flow cytometry, Alexa488-MEK5 binding to MEKK2 mutant; hit rate 2% among 5,900; shares compounds with MEKK3 PB1 HTS; in the data active = percent response mostly above about 71%, no sharp cut-off; inactive = mostly below about 38%;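 note: higher means compound restores mutant binding toward wildtype level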
# MEKK3-MEK5 inh = MEKK3-MEK5 PB1 inhibition, single concentration confirmation; AID 1894; hit rate 1.8% among 5,900; shares compounds with MEKK3 PB1 HTS; bead flow cytometry, Alexa488-MEK5 binding to MEKK3; stronger effect = lower value; binding response (% of control), % at 10 µM;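 active = binding response below 72% of control, or above a set upper limit, though filed actives all read lower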;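 note: 100% = DMSO only wells and 0% = binding blocked by excess unlabeled MEK5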
# * = called active by the depositor; nt = no result given; [ ] = remark or other dose. Rows were chosen to be rich in hits. Some 2.5% of all compounds tested hit in one or more screens of this group.
SMILES,MEKK2mut PB1 HTS,MEKK2wt PB1 HTS,GRK2 inh,MEKK3 PB1 HTS,MEKK2wt confirm,MEKK2mut confirm,MEKK3-MEK5 inh
CN(Cc1ccco1)S(=O)(=O)c1ccc(CN2C(=O)c3cccnc3C2=O)s1,-3,99,0,96,nt,nt,nt
C#CCOCCOCCOCCNc1nc(N2CCN(C(=O)[C@H](CCCCN)n3cc([C@@H](N)C(C)CC)nn3)CC2)nc(N2CCN(C(=O)[C@H](Cc3cc4ccccc4[nH]3)n3cc([C@@H](N)C(C)CC)nn3)CC2)n1 (stereo partly drawn),nt,nt,0,nt,nt,nt,nt
O=C(COc1cccnc1[N+](=O)[O-])N1CCc2ccccc21,-40,98,0,99,nt,nt,nt
CCn1cc(C(=O)O)c(=O)c2cc(F)c(N3CCN(C)CC3)cc21,3,103,0,107,nt,nt,nt
COCc1cc(C)nc(OCC(=O)N/N=C/c2ccccc2O)c1C#N,188*,85,4,92,98,0,99
O=C(O)CN1C(=O)C2(OCCCO2)c2ccccc21,-25,2.0*[inhibitor],0,2.0*[inhibitor],101,-4,101
CCOc1ccc(N/C(SCc2cccc([N+](=O)[O-])c2)=C(/C#N)C(N)=O)cc1,-9,87,0,96,nt,nt,nt
COc1ccc(C2CC(c3ccccc3)=NN2S(=O)(=O)c2ccccc2)cc1 (stereo not drawn),50,103,1,20*[inhibitor],91,-17,85
O=C(NCc1ccc(F)cc1)C1Cc2ccccc2CN1C(=O)c1ccco1 (stereo not drawn),-2,84,0,69*[inhibitor],105,7,108
COc1cc(C(=O)NC(=S)Nc2ccc([N+](=O)[O-])cc2)cc(OC)c1OC,2,103,0,141*,104,4,103
COc1cc(/C=C/C(=O)CC(=O)/C=C/c2ccc(O)c(OC)c2)ccc1O,40*,14*,9,75,88,-6,88
Cc1ccc(NC2c3ncccc3C(=O)N2Cc2cccs2)cc1C (stereo not drawn),-3,92,6,96,nt,nt,nt
Cc1cc(C(=O)N2CCN(c3ccccc3Cl)CC2)c(C)o1,nt,nt,0,nt,nt,nt,nt
O=C(COC(=O)Cc1ccc(S(=O)(=O)N2CCOCC2)s1)Nc1ccc([N+](=O)[O-])cc1,nt,nt,7,nt,nt,nt,nt
CNS(=O)(=O)c1cccc(C(=O)OCC(=O)/C=C2/N(C)c3ccccc3C2(C)C)c1,1,108,0,131*,106,-2,100
Cc1ccc(C)c(OCC(=O)NCC(C)C)c1C,2,101,22,100,nt,nt,nt
COc1ccc(C(=O)Nc2ccc3nc(N4CCN(C)CC4)cc(C)c3c2)c(OC)c1,24*,156*,0,106,142,34,108
CCOC(=O)N/N=C(\C)c1ccc(Br)cc1,2,101,0,101,nt,nt,nt
O=C(NCCc1c[nH]c2ccccc12)c1cnccn1,-3,76,0,74*[inhibitor],105,3,101
O=C(O)CNS(=O)(=O)/C=C/c1ccccc1,-9,100,0,100,nt,nt,nt
CCOC(=O)C1=C(CC)Nc2ccccc2N=C1NC(=O)Nc1ccc(Cl)c(Cl)c1,20,145*,0,97,148,-7,98
CCC(C)NCC(=O)Nc1ccc(S(N)(=O)=O)cc1 (stereo not drawn),-11,97,0,95,nt,nt,nt
Cc1cc(C)cc(N(CC(=O)Nc2ccccc2-c2ccccc2)S(=O)(=O)c2ccccc2)c1,0,107,0,134*,98,-4,102
Cc1ccc2c(c1)nnn2C1CCN(CC(=O)c2ccc(Cl)cc2)CC1,5,120,0,129*,102,4,101
COc1ccc(-c2nc(SC(CC(=O)NCc3ccccc3)c3ccc(OC)c(OC)c3)n[nH]2)cc1 (stereo not drawn),0,101,1,128*,94,-9,94
SMILES,MEKK2mut PB1 HTS,MEKK2wt PB1 HTS,GRK2 inh,MEKK3 PB1 HTS,MEKK2wt confirm,MEKK2mut confirm,MEKK3-MEK5 inh
CCc1ccccc1NC(=O)CCc1nc(-c2cccs2)no1,6,104,0,97,nt,nt,nt
CCCn1c(N)c(N2CCCCC2)c(=O)n(CC(=O)Nc2cccc(S(=O)(=O)N(C)C)c2)c1=O,nt,nt,1,nt,nt,nt,nt
CC(C)(C)NC(=O)c1ccc2c(c1)C1C3CCC(C3)C1C(c1ccccc1)N2 (stereo not drawn),1,109,4,198*,119,12,105
COC(=O)CN1C(=O)C2(OCCCO2)c2ccccc21,3,104,0,100,nt,nt,nt
Clc1ccccc1CNCC1CCCO1 (stereo not drawn),27*,110,0,108,104,5,104
CC1CCCC(NC(=O)CCNS(=O)(=O)c2ccc(Br)cc2)C1C (stereo not drawn),-6,96,0,108,nt,nt,nt
O=C(Cc1ccc(F)cc1)Nc1ccc(Cl)cn1,0,101,2,98,nt,nt,nt
COC(=O)/C=c1/sc2nc3ccccc3n2c1=O,-15,81,5,80*[inhibitor],98,-4,98
Cc1ccc(OCC(=O)NCCC2=CCCCC2)cc1,-3,94,0,91,nt,nt,nt
COC/C=C/C1=CC2=CC(=O)C(C)(OC(=O)c3cnc4ccccc4n3)C(=O)C2=CN1CC(C)C (stereo not drawn),-2,85,3,80*[inhibitor],101,3,101
NC(=O)COc1c(-c2ccc(Br)o2)oc2ccccc2c1=O,2,103,2,99,nt,nt,nt
O=S(=O)(c1ccc(F)cc1)c1nc(-c2ccco2)oc1Nc1ccc(F)cc1,0,105,0,137*,94,-4,98
Cc1ccc(Nc2c(N)c(=O)oc3ccccc23)cc1,4,0.0*[inhibitor],1,0.0*[inhibitor],101,2,98
CC(=O)[C@@]1(O)CCC2C3CC[C@H]4C[C@@H](O)CC[C@]4(C)C3CC[C@@]21C (stereo partly drawn),nt,nt,0,nt,nt,nt,nt
CCOC(=O)Cc1nc2ccccc2[nH]1,6,106,1,109,nt,nt,nt
CCN1/C(=C/c2ccc3cc(C)ccc3[n+]2C)Sc2ccc3sccc3c21,nt,nt,nt,0.0*[inhibitor],7.0*[inhibitor],-33,31*
CCOC(=O)N1CCN(C(=O)CSc2nc(-c3cccc(C)c3)ns2)CC1,10,134*,1,147*,106,12,106
O=C(CS(=O)(=O)c1ccccc1)Nc1nc2ccccc2s1,2,100,1,102,nt,nt,nt
CCOC(=O)Cn1c(=N)n(CCOc2ccc(OC)cc2)c2ccccc21,8,114,7,106,nt,nt,nt
Cc1ccc(SCCNC(=O)/C=C/c2ccc([N+](=O)[O-])cc2)cc1,-7,1.0*[inhibitor],6,0.0*[inhibitor],99,3,102
CN(C)CCCN(C(=O)COc1ccc(Cl)cc1)c1nc2cc3c(cc2s1)OCO3,35*,179*,0,107,176,41,109

# Assay outcomes: PubChem BioAssay, NMMLSC
